Test results published in ChEMBL document CHEMBL3988442, “University of Dundee, Small-Polar-MMV Screening Library” (2021).
Results with a measured potency or affinity are listed apart.

molecular target: Protein translocase subunit SecA (Escherichia coli (strain K12)) (UniProt P10408); assay: Assay to Identify E. coli SecA ATPase Inhibitors; assay type: functional; set-up: scale not given: direction of the effect not stated beside the values; conditions: 30 µM
Sequence (P10408 whole entry): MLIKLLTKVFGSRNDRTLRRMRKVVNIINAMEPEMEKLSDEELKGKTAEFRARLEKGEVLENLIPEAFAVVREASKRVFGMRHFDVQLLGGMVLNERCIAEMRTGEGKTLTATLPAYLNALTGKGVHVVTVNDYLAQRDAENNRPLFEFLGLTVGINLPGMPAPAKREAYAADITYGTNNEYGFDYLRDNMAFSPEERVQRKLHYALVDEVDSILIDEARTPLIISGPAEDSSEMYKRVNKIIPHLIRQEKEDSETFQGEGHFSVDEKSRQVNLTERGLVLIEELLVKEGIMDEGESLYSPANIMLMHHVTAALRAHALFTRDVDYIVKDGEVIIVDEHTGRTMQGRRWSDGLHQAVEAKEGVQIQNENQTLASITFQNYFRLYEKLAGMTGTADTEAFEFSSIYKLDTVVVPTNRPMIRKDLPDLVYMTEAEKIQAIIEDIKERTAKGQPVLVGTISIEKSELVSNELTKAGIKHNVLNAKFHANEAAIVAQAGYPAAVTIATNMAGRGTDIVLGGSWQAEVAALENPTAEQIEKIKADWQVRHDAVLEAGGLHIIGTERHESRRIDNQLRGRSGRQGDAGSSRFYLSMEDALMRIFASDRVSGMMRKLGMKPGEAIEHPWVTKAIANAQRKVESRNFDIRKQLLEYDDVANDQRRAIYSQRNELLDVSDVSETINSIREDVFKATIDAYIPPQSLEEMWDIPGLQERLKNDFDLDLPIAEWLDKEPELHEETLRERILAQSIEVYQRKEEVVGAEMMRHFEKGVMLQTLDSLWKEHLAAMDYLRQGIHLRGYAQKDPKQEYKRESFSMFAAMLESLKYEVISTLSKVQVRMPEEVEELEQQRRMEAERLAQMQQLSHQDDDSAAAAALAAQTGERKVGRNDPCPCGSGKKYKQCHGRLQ

Compound	Percent Effect
Cc1cccc(N2CC[C@@H]3CN(C(=O)c4ccco4)CCO[C@@H]3C2)n1	-3.29%
CCC1=N[C@@]2(CC[C@@H]3CN(CC(=O)N(C)C)C[C@@H]32)C(=O)N1CC1CC1	-0.889%
CCCC(NC(=O)c1ccc(OC)cc1F)c1nnn[nH]1 (stereo not given)	-2.26%
Cc1noc(C(C)N2CCN(CC(=O)N3CCOCC3)CC2)n1 (stereo not given)	-5.15%
c1ccc(CN2CCCC2Cn2cncn2)nc1 (stereo not given)	-2.52%
O=C(c1ccno1)N1CC[C@@H]2O[C@@H](COCCN3CCCC3)CC[C@@H]21	-3.63%
CCOc1ccnc(N2CCN(C(=O)c3cccnc3O)CC2)n1	-3.86%
CC(C)(C(=O)NCC(N)=O)c1ccccc1F	-2.75%
CCOc1ncccc1C(=O)N(C)Cc1ncc(C)c(OC)c1C	-0.0989%
Cc1cccc(C(=O)N2C[C@@H]3CCN(c4cccnc4)C[C@@H]3C2)c1	-6.42%
CC(OCC(F)(F)F)C(=O)Nc1ccc(-n2cncn2)nc1 (stereo not given)	-3%
Cc1noc(C)c1-c1cncc(C2CCCN2Cc2ccncc2)n1 (stereo not given)	1.38%
C=C(C)CN(Cc1cccc(O)c1)C1CCC(O)CC1 (stereo not given)	-4.6%
COc1ccccc1CC(=O)N1CCC(NCc2c[nH]nc2C)CC1	-1.53%
CC(C)Cc1noc(CN2CCN(CCO)CC2)n1	-0.954%
COc1cccc(CN(C)C(=O)CN2CC(n3nc(C)cc3C)C2)c1	-0.578%
CCc1noc(C)c1C(=O)N1CCCC1Cn1nc(C)cc1C (stereo not given)	-3.14%
COc1ccc(CN(C)C(=O)CCc2c(C)nc(C)[nH]c2=O)cc1OC	-2.11%
Cc1cc(N2CCCN(C(=O)Cc3ccc(O)c(Cl)c3)CC2)ccn1	-3.42%
Cc1ccc2nc(C3CCN(CCO)CC3)nn2c1	1.65%

Compound	Percent Effect
Cc1ccsc1C(=O)N1CC(C(=O)N2CCOCC2)C2(CCOCC2)C1 (stereo not given)	-7%
Cc1ccccc1C(=O)NCc1ccc(N2CCNC(=O)C2)cc1	1.43%
CC1CCN(S(=O)(=O)NCCCn2cncn2)CC1	-3.76%
CCN(Cc1ccc2c(c1)OCO2)C(=O)NC(C)Cn1cccn1 (stereo not given)	-2.99%
CCN(CC)C(=O)CCc1c(C)nc2cc(O)nn2c1C	-1.3%
CC(C)NC(=O)[C@@H]1C[C@H](N)CN1C(=O)c1cc2ccccc2[nH]c1=O	-3.02%
CCc1ccc(NC(=O)N2C[C@H]3C[C@H](C(=O)NC)[C@@H](C2)O3)cc1	0.946%
CCN1CC2(CCNCC2)COc2ccccc2S1(=O)=O	-1.39%
CN1CCc2cc(C(CNS(=O)(=O)c3cccs3)N3CCCC3)ccc21 (stereo not given)	-1.64%
CC(NC(=O)N(C)Cc1ccc(Cl)s1)c1ccccn1 (stereo not given)	-2.39%
O=c1oc(-c2cccs2)nn1CC(O)c1ccccc1 (stereo not given)	-3.18%
Cc1cc(NC(=O)NCc2ccccc2OC(F)F)n(C)n1	1.45%
O=C(Cn1ccc2ccccc21)NCc1ccc(C(=O)O)cc1	-5.35%
CCCNC(=O)Cn1nc(C(C)C)c2cnn(C(C)(C)C)c2c1=O	-3.37%
Cc1ccc(CNCc2nnc3n2CCCC3C(F)(F)F)s1 (stereo not given)	-1.65%
CCn1c(Cn2cncn2)nnc1C1CCN(Cc2ccncc2)CC1	-5.1%
CC(=O)c1cc(CC(=O)NCc2ccc(CN(C)C)cc2)cs1	-2.94%
CN(Cc1ccsc1)C(=O)CN1CCCC1Cn1cccn1 (stereo not given)	-3.48%
c1cnnc(N2CCCC2CNCc2nc3ccccc3o2)c1 (stereo not given)	-0.208%
CCN1C[C@@H]2[C@@H](OC)CCN(S(=O)(=O)c3ccccc3)[C@@H]2C1	-1.54%

molecular target: T1, Ubiquitin-activating enzyme e1, putative (Leishmania donovani (strain BPK282A1)) (UniProt E9BSI1); assay: Leishmania donovani Ubiquitin Activating Enzyme (LdE1); assay type: functional; set-up: scale not given: direction of the effect not stated beside the values; conditions: 30 µM
T1 sequence (whole entry): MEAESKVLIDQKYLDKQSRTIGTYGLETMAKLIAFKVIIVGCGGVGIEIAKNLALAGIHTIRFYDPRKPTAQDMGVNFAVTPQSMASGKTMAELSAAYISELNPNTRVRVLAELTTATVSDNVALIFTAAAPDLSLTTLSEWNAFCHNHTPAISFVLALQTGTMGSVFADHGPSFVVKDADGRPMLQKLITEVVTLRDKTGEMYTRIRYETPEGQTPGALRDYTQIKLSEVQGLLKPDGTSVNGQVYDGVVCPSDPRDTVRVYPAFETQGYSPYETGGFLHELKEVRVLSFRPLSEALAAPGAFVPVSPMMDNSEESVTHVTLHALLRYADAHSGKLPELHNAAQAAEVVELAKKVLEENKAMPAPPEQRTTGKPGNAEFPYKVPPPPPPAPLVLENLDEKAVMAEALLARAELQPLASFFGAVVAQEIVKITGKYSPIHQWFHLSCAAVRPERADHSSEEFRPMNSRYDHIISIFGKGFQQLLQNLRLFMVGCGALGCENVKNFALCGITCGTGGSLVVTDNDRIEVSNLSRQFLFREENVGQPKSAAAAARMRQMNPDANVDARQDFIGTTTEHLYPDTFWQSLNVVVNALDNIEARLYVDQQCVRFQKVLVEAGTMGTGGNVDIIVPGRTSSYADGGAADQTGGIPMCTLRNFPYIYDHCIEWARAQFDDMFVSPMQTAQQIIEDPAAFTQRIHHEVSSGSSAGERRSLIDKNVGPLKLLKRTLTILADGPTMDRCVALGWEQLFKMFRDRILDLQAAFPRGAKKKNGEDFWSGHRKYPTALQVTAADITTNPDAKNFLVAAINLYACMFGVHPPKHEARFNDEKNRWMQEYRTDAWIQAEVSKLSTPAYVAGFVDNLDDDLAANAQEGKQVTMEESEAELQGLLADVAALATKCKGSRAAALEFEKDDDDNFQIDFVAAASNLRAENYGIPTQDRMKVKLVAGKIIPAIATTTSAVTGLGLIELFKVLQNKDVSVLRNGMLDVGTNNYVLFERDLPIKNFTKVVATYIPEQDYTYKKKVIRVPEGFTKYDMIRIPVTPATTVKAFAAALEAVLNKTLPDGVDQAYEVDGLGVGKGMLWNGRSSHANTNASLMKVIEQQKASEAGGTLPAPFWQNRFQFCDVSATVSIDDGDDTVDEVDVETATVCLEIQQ

Compound	Percent Effect
Cc1cccc(N2CC[C@@H]3CN(C(=O)c4ccco4)CCO[C@@H]3C2)n1	10.7%
CCC1=N[C@@]2(CC[C@@H]3CN(CC(=O)N(C)C)C[C@@H]32)C(=O)N1CC1CC1	6.67%
CCCC(NC(=O)c1ccc(OC)cc1F)c1nnn[nH]1 (stereo not given)	5.33%
Cc1noc(C(C)N2CCN(CC(=O)N3CCOCC3)CC2)n1 (stereo not given)	10.5%
c1ccc(CN2CCCC2Cn2cncn2)nc1 (stereo not given)	-2.53%
O=C(c1ccno1)N1CC[C@@H]2O[C@@H](COCCN3CCCC3)CC[C@@H]21	10.8%
CCOc1ccnc(N2CCN(C(=O)c3cccnc3O)CC2)n1	17.7%
CC(C)(C(=O)NCC(N)=O)c1ccccc1F	-1.39%
CCOc1ncccc1C(=O)N(C)Cc1ncc(C)c(OC)c1C	13%
Cc1cccc(C(=O)N2C[C@@H]3CCN(c4cccnc4)C[C@@H]3C2)c1	2.67%
CC(OCC(F)(F)F)C(=O)Nc1ccc(-n2cncn2)nc1 (stereo not given)	2.6%
Cc1noc(C)c1-c1cncc(C2CCCN2Cc2ccncc2)n1 (stereo not given)	1.35%
C=C(C)CN(Cc1cccc(O)c1)C1CCC(O)CC1 (stereo not given)	5.41%
COc1ccccc1CC(=O)N1CCC(NCc2c[nH]nc2C)CC1	13.5%
CC(C)Cc1noc(CN2CCN(CCO)CC2)n1	10.5%
COc1cccc(CN(C)C(=O)CN2CC(n3nc(C)cc3C)C2)c1	-73.7%
CCc1noc(C)c1C(=O)N1CCCC1Cn1nc(C)cc1C (stereo not given)	5.26%
COc1ccc(CN(C)C(=O)CCc2c(C)nc(C)[nH]c2=O)cc1OC	6.94%
Cc1cc(N2CCCN(C(=O)Cc3ccc(O)c(Cl)c3)CC2)ccn1	13.7%
Cc1ccc2nc(C3CCN(CCO)CC3)nn2c1	10.7%

Compound	Percent Effect
Cc1ccsc1C(=O)N1CC(C(=O)N2CCOCC2)C2(CCOCC2)C1 (stereo not given)	2.6%
Cc1ccccc1C(=O)NCc1ccc(N2CCNC(=O)C2)cc1	5.41%
CC1CCN(S(=O)(=O)NCCCn2cncn2)CC1	6.33%
CCN(Cc1ccc2c(c1)OCO2)C(=O)NC(C)Cn1cccn1 (stereo not given)	20.8%
CCN(CC)C(=O)CCc1c(C)nc2cc(O)nn2c1C	0%
CC(C)NC(=O)[C@@H]1C[C@H](N)CN1C(=O)c1cc2ccccc2[nH]c1=O	20.8%
CCc1ccc(NC(=O)N2C[C@H]3C[C@H](C(=O)NC)[C@@H](C2)O3)cc1	2.6%
CCN1CC2(CCNCC2)COc2ccccc2S1(=O)=O	6.67%
CN1CCc2cc(C(CNS(=O)(=O)c3cccs3)N3CCCC3)ccc21 (stereo not given)	13%
CC(NC(=O)N(C)Cc1ccc(Cl)s1)c1ccccn1 (stereo not given)	13.9%
O=c1oc(-c2cccs2)nn1CC(O)c1ccccc1 (stereo not given)	8%
Cc1cc(NC(=O)NCc2ccccc2OC(F)F)n(C)n1	6.33%
O=C(Cn1ccc2ccccc21)NCc1ccc(C(=O)O)cc1	2.63%
CCCNC(=O)Cn1nc(C(C)C)c2cnn(C(C)(C)C)c2c1=O	5.48%
Cc1ccc(CNCc2nnc3n2CCCC3C(F)(F)F)s1 (stereo not given)	8%
CCn1c(Cn2cncn2)nnc1C1CCN(Cc2ccncc2)CC1	5.41%
CC(=O)c1cc(CC(=O)NCc2ccc(CN(C)C)cc2)cs1	8.11%
CN(Cc1ccsc1)C(=O)CN1CCCC1Cn1cccn1 (stereo not given)	-18.2%
c1cnnc(N2CCCC2CNCc2nc3ccccc3o2)c1 (stereo not given)	2.74%
CCN1C[C@@H]2[C@@H](OC)CCN(S(=O)(=O)c3ccccc3)[C@@H]2C1	16%
